Bioassay records as filed in PubChem.
Pf growth 96h: P. falciparum growth inhibition at 96 hours. actives 6.9% (n = 320,000). P. falciparum luciferase reporter growth, 96 h. Potency, µM (highest dose often 28.7 µM), for the others: at the top dose activity change, negative = inhibition, usual class: inhibitors. AID 504834; further: potency means the concentration at half of the fitted maximal effect; on the % scale 0 is the no-effect control and ±100 the full control effect
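Two parasite generations (96 h, 37 C, 5% CO2) of compound exposure in infected erythrocytes (0.05% parasitemia, 2% hematocrit). Luciferase-reporter P. falciparum; decreased luminescence indicates inhibited growth, aimed at apicoplast-acting delayed death.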
AMA1 RON2 block: AMA1-RON2 (P. falciparum) interaction inhibition; actives 0.2% (n = 360,000); AlphaScreen AMA1-biotinylated RON2 peptide binding; AID 720542; Potency, µM (doses to about 58.2 µM), inactives show top-dose activity change, negative = inhibition, hits mostly inhibitors;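 further: potency means the concentration at half of the fitted maximal effect; 0% = vehicle wells and -100% = peptide control; nearly all actives have a fitted effect of over 45% in size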
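AMA1 (3D7) with his tag at 25 nM final met compounds first, then biotinylated RON2 peptide at 25 nM; detection used donor plus acceptor beads, 10 µg/mL apiece, read by AlphaScreen after 30 min at room temperature.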
Shiga inhibitor: inhibitors of Shiga toxin in Vero cells; actives 9.2% (n = 290,000); inhibition, % at 38.7 µM; Vero cells, Shiga toxin protein synthesis inhibition reporter; in the data active means inhibition mostly above about 28%, no sharp cut-off; inactive means mostly below about 43%; further: 0% is about no effect
SARS PLpro yeast: inhibitors of SARS-CoV papain-like protease in yeast; Potency, µM (highest dose often 32.9 µM), for inactives: at the top dose activity, positive = growth rescue, actives largely listed as activators; actives 0.19% (n = 330,000); AID 485353; S. cerevisiae expressing SARS-CoV PLpro, growth rescue; calls by dose curve; further: potency means the concentration at half of the fitted maximal effect; 0% is about no effect; nearly all actives have a fitted effect of over 55% in size
CHX counter: counter-screen hit for Shiga toxin inhibitors, cycloheximide; cell reporter, cycloheximide protein synthesis inhibition counterscreen; max response, %; actives 12% (n = 300,000); AID 2314; in the data active means max response mostly above about 13%, no sharp cut-off; inactive means mostly below about 14%; further: read at 38.3 µM for the half of the compounds with a filed dose; 0% is about no effect
Pf growth 48h: inhibits P. falciparum growth in the first generation, 48 h | actives 5.9% (n = 310,000) | P. falciparum luciferase growth in erythrocytes, 48 h | Potency, µM (series often up to 28.7 µM), inactives show top-dose activity change, negative = inhibition, most hits filed as inhibitors; further: potency means the concentration at half of the fitted maximal effect; on the % scale 0 is the no-effect control and ±100 the full control effect
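First compound was added to culture medium, then infected red cells at 0.1% parasitemia and 2% hematocrit (final). After incubation at 37 C under 5% CO2, luciferase detection reagent was dispensed and light output recorded.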
* hit, by the source's call; ? = inconclusive; . = no result shown; [ ] = another dose, or the depositor's remark. In the library only some 19% were active in any assay of this set; here they are far more common. Unless noted, the call rests on the fitted dose curve; in most records, active means well fitted curve in the direction sought with a large enough effect; inconclusive means small, poorly fitted or top-dose-only effect, or another doubt; inactive means no such curve, though single readings can be large; an effect the other way counts as inactive or inconclusive.

SMILES	Pf growth 96h	AMA1 RON2 block	Shiga inhibitor	SARS PLpro yeast	CHX counter	Pf growth 48h
Cc1c(Cl)cccc1NC(=O)c1cc(-c2ccco2)on1	168%	0%	54*	-4%	36	42%
O=C(O)C1CC=CCC1C(=O)Nc1ccc2c(c1)CCC2 (stereo not drawn)	14%	5%	23	1%	-2	6%
Cc1cccc(N(C(=O)CNC(=O)c2ccco2)C(C(=O)NCC2CCCO2)c2ccccc2)c1 (stereo not drawn)	27%	-4%	-11	0%	-7	2%
COC(=O)C1=C(C)N(c2ccccc2)C(=S)NC1c1ccccc1C(F)(F)F (stereo not drawn)	?	-2%	-3	0%	-1	10µM*
Fc1ccccc1NC(=S)N1CCOCC1	46%	-1%	-6	-1%	10	-3%
O=C1COc2ccc(N3C(=O)c4ccccc4C3=O)cc2N1	21%	.	19	1%	-7	-31%[1.15 µM]
CC(c1ccncn1)N(C)C(=O)c1ccc2oc(Cc3ccccc3)nc2c1 (stereo not drawn)	-16%	2%	50*	4%	34*	-5%
Nc1ncnc2c(C3OC(CO)C(O)C3O)c[nH]c12 (stereo not drawn)	.	16%	.	.	.	.
O=C(CCC(=O)Nc1ccccc1Cl)NNC(=O)c1ccco1	?	21%	-18	3%	1	18%
COc1cc(C=C2C(=O)c3ccccc3C2=O)cc(OC)c1OC	-13%	-3%	34	-6%	9	19%
COc1ccc(-c2ccc(S(=O)(=O)NCC3CCCO3)cc2)cc1 (stereo not drawn)	?	7%	-60	4%	7	13%
CC(C)N(Cc1ccccc1)C(=O)CN1C(=O)COc2ccc(S(=O)(=O)NC3CCCC3)cc21	?	-8%	1	-4%	-2	5.2µM*
CCCCCCC=C1CCC(CN2CCCC2)C1=O (stereo not drawn)	.	22%	.	.	.	.
COc1ccc(OC)c(NC(=O)/C=C/c2ccc(S(=O)(=O)N3CCOCC3)cc2)c1	2.9µM*	-3%	.	0%	.	12µM*
Cc1ccccc1Nc1nnc(SCc2cc(=O)n3ccsc3n2)s1	17µM*	-11%	15	-3%	16	13µM*
CC(C)(C)n1nnnc1C(c1cccnc1)N1CCOCC1 (stereo not drawn)	25%	-17%	-11	-1%	-1	0%
CCNC(=O)NC(=O)COc1ccccc1C#N	.	0%	81*	-4%	36*	77%
CC(=O)N1N=C(c2cccc(NS(=O)(=O)c3ccc(C)cc3)c2)CC1c1ccco1 (stereo not drawn)	?	-7%	-1	1%	6	?
COc1ccc(NC(=O)CSc2nccn2Cc2ccco2)cc1	-7%	-10%	124*	-3%	56*	105%
Fc1cc(F)cc(NC(=S)NN2CCOCC2)c1	?	40%	-3	0%	1	8%
COc1ccc(CCNC(=O)C2CC(c3ccc([N+](=O)[O-])cc3)=NO2)cc1 (stereo not drawn)	7%	4%	43*	-1%	33*	7%
CCCOc1ccc(-c2nnc(-c3cccs3)o2)cc1	?	-3%	107*	5%	51*	495%
Cc1ccc(NCc2nc3ccccc3n2C)cc1C	-21%	0%	.	-5%	46*	176%
Nc1ccc2c3c(ccc([N+](=O)[O-])c13)CC2	.	28µM*	.	.	.	.
Cc1ccc2c(c1)NC(=O)CC(c1ccccc1)=N2	-16%	-4%	63*	-21%	40*	116%
SMILES	Pf growth 96h	AMA1 RON2 block	Shiga inhibitor	SARS PLpro yeast	CHX counter	Pf growth 48h
Cc1ccc(S(=O)(=O)N2CCCCC2)cc1NC(=O)c1ccccc1Cl	.	14%	.	-8%	.	.
Cc1ccc(N=C2NC(=O)c3cc([N+](=O)[O-])ccc32)cc1	4.1µM*	-6%	26	-13%	5	-5%
CC1Sc2ccc(S(=O)(=O)N3CCC(C(N)=O)CC3)cc2NC1=O (stereo not drawn)	?	14%	-3	-16%	-2	12%
O=C1NC(=Nc2ccccc2)c2c1cccc2[N+](=O)[O-]	-98%	0%	21	6%	19*	?
CC(C)C1COC(c2cccc3ccccc23)=N1 (stereo not drawn)	274%	-4%	136*	-23%	76*	180%
O=C(CSc1ccsc1[N+](=O)[O-])Nc1cc(F)ccc1F	31%	-15%	45*	-2%	19*	-29%
N/C(=N\OC(=O)COc1ccccc1)c1cccnc1	-9%	23%	-18	2%	2	-17%
C[C@H](NC(=O)c1nc[nH]c1C(=O)N1CCNCC1)C(=O)OCc1ccccc1	86%	15%	.	-1%	.	?
CN(C)c1ccc(N=Nc2cccc(F)c2)cc1	142%	8.9µM*	96*	-3%	41*	189%
CCC1C(=O)N=C(SCC(=O)NC2CCCCC2)NC1=O (stereo not drawn)	7%	0%	9	0%	7	-6%
O=C(O)c1cccc(NC(=S)NC(NC(=O)c2cccc([N+](=O)[O-])c2)C(Cl)(Cl)Cl)c1 (stereo not drawn)	-8%	-5%	21	7%	11*	107%
O=C1c2ccccc2C(=O)C1c1ccc(O)cc1	?	15%	70*	1%	28*	30%
CC(C)(C)NCc1cc(Br)ccc1OCc1cccs1	29%	8%[11.6 µM]	-24	9%	-1	?
CCOC(=O)Cn1c(C)nc2ccccc21	?	8%	-1	-3%	-3	42%
Fc1ccc2nc(Nc3nc4cc5c(cc4s3)OCCO5)sc2c1	97%	68%	25*	5%	62*	113%
c1ccc2[nH]c(-c3ccncc3)nc2c1	?	3%	68*	-1%	19*	26%
COC(=O)C1=C(CCc2ccccc2)NC(=O)NC1c1ccc(Br)cc1 (stereo not drawn)	13µM*	0%	-1	0%	-2	14%
CC(C)(C)N1CC(COc2ccccc2)OC1=O (stereo not drawn)	29%	0%	23	-7%	21*	45%
CN(CC(=O)Nc1ccccc1Br)C(=O)c1cc(S(=O)(=O)N(C)C)ccc1N1CCCC1	8%	-6%	.	.	.	?
Cc1ccc(SCC(=O)NN2C(=O)c3ccccc3C2=O)cc1	?	13%	-11	0%	3	22%
CCN1CCN(c2ccc(S(=O)(=O)N3CCCCC3)cc2NC(=O)c2cc3ccccc3o2)CC1	2.1µM*	-2%	.	4%	.	4.1µM*
